For 34 compounds, outcome and AC50 results are on record in PubChem BioAssay (EPA / NIEHS).

Inconclusive results are not listed. Calls of active or inactive are those of the source. The calls were made as follows, unless noted: active = hit-call score of the fitted dose curve at least 0.9, where 1 is the maximum; inconclusive = response in the unintended direction; inactive = score below 0.9.

The term AC50 denotes the midpoint of the concentration-response curve, whichever way the signal moves.

Sequence of Estrogen receptor (Homo sapiens) (P03372 whole entry, looked up): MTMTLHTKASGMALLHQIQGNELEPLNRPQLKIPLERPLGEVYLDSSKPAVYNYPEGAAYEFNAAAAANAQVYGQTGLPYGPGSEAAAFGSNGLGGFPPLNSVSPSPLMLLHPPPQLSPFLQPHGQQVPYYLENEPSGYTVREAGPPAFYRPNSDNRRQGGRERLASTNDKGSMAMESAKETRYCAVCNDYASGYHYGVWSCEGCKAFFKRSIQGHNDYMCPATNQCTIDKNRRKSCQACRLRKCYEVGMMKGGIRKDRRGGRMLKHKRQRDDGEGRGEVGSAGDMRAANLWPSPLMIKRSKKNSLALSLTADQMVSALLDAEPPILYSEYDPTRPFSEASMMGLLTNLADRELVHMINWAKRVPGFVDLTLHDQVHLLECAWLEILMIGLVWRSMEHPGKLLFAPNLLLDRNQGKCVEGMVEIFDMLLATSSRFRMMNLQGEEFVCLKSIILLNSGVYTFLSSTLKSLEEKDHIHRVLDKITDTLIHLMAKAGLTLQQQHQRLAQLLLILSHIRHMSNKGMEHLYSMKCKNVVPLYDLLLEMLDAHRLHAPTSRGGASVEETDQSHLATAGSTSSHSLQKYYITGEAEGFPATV
Sequence of mouse Estrogen Receptor alpha (Era), Esr1 (gene 13982) (P19785 whole entry, looked up): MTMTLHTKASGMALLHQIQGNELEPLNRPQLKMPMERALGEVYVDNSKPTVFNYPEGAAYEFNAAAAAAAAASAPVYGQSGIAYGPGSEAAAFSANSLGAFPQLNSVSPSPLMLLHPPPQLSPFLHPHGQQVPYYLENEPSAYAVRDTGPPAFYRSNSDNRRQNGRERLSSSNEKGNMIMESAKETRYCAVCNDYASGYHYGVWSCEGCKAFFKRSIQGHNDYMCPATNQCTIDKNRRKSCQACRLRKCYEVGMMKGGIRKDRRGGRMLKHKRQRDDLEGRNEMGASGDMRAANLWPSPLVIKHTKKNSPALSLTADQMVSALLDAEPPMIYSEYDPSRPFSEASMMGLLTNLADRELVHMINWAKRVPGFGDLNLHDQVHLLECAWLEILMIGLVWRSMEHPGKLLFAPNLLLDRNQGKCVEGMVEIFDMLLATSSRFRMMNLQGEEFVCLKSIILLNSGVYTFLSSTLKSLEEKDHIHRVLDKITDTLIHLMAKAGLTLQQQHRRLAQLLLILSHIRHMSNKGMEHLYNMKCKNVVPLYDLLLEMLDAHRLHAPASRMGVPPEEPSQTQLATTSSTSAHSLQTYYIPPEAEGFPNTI
Sequence of Norway rat Vesicular Monoamine Transporter (VMAT2), neurotransmitter transporter, Slc18a2 (gene 25549) (Q01827 whole entry, looked up): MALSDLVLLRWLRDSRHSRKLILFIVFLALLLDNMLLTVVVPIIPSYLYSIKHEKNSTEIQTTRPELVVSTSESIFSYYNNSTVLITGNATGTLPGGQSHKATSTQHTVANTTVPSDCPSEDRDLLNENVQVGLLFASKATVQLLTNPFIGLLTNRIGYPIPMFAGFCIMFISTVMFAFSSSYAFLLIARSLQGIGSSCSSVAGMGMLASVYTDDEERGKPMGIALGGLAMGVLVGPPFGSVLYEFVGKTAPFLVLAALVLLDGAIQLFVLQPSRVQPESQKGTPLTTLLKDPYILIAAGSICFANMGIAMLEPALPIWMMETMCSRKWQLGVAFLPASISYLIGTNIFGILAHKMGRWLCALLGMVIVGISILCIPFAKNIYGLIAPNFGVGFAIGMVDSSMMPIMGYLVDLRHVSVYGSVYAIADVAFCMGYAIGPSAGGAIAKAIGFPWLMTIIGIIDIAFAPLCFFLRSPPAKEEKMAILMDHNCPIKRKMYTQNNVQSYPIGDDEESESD
Sequence of Agonist Androgen Response Element (ARE), AR (gene 367) (P10275 whole entry, looked up): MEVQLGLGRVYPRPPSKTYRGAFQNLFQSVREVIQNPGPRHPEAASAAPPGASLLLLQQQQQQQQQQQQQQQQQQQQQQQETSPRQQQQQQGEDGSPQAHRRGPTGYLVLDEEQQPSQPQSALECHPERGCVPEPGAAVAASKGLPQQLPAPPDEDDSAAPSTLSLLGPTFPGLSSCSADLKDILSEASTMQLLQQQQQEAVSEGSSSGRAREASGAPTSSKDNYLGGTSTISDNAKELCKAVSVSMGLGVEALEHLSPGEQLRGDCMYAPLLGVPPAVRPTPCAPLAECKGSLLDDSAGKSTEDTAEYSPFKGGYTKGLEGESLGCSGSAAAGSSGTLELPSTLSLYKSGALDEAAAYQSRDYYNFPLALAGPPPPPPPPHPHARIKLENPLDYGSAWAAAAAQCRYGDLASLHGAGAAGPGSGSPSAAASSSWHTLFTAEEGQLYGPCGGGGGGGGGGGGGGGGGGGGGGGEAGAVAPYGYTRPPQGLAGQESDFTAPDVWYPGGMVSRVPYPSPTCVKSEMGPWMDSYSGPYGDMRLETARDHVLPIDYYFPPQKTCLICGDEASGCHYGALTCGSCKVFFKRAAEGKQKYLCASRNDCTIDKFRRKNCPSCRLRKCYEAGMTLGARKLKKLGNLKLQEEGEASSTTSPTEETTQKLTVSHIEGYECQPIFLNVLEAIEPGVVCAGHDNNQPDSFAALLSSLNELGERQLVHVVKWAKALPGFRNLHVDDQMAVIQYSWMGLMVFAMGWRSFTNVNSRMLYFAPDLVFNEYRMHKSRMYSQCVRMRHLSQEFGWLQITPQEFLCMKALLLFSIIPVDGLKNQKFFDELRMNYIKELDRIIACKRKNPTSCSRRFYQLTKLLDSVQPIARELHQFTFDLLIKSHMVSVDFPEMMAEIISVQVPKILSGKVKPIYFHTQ

One assay has as its target Norway rat Vesicular Monoamine Transporter (VMAT2), neurotransmitter transporter, Slc18a2 (gene 25549) (UniProt Q01827). Nature of the assay: NVS_TR_rVMAT2: NovaScreen (NVS) Transporter Assay for Norway rat Vesicular Monoamine Transporter (VMAT2), neurotransmitter transporter (AID 2283376).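 Also: actives lower the bound radioligand signal below the DMSO level.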 Put shortly:
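Binding endpoint from rat forebrain tissue, cell-free; 1 h incubation; filtered radioligand counted; 25 uM duplicate primary then dose series; DMSO negative control.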
With `N#Cc1cccnc1`, the result was inactive.

`CC1CC(=O)O1` (stereo unspecified): the compound was called inactive.

As for `CCCCCCCCCCCCN(C)C`, the compound was classed as inactive.

As to `CCCCCCCCCCCCOS(=O)(=O)O`, the compound was classed as inactive.

Regarding `O=C(N[C@H]1CN2CCC1CC2)c1ccc2c(c1)OCCO2`, the outcome was inactive.

The target in the next assay is human Norepinephrine Transporter (NET), SLC6A2 (gene 6530) (UniProt P23975). Nature of the assay: NVS_TR_hNET: NovaScreen (NVS) Transporter Assay for human Norepinephrine Transporter (NET) (AID 2283377).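 Also: cell-free membrane protein extracted from CHO cells expressing human NET.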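 As to AC50: displacement of radioligand from human NET seen as loss of scintillation signal.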 Put shortly: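 In this cell-free binding screen, chemicals at 25 uM (duplicate) compete with a radioligand for CHO-derived human NET over 1 hour, with filter-based radiodetection.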
Sequence of human Norepinephrine Transporter (NET), SLC6A2 (gene 6530) (P23975 whole entry, looked up): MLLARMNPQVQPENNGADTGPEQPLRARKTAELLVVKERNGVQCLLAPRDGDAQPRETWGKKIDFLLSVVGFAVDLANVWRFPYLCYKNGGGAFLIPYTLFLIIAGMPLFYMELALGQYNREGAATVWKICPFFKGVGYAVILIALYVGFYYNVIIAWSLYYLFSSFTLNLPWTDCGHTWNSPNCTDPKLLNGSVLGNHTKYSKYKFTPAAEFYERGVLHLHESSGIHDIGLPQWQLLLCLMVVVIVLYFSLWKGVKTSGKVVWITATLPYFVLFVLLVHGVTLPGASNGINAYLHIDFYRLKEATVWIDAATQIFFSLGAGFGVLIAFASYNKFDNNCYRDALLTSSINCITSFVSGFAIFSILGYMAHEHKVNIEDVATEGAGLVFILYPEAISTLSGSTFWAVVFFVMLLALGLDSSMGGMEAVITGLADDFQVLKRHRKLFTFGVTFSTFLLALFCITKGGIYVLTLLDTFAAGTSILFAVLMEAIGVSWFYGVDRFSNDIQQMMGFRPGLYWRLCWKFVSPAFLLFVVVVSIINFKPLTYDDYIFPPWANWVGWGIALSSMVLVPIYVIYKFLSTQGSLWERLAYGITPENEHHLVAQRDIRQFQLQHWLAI
In the case of `BrCC(Br)c1ccccc1` (stereo unspecified), the outcome was inactive.

For `O=C(O)C1(c2ccc3c(c2)OC[C@H](Cc2ccc(-c4ccccc4)cc2)[C@H]3O)CCCC1`, the AC50 is 5.29 µM (active).

On to `CCCCCCCCCCCCN(C)C`, for which the result was inactive.

For `CC1(C)[C@H](C(=O)O[C@H](C#N)c2cccc(Oc3ccccc3)c2)[C@@H]1/C=C(\Cl)C(F)(F)F`, the result was inactive.

As to `CCOC(=O)CCN(SN(C)C(=O)Oc1cccc2c1OC(C)(C)C2)C(C)C`, the AC50 was 9.18 µM (active).

With `CCOC(=O)C(SP(=S)(OC)OC)c1ccccc1` (stereo unspecified), the AC50 was 9.9 µM (active).

As to `N#CCCC(Br)(C#N)CBr` (stereo unspecified), the result was inactive.

A further assay has as its target mouse Estrogen Receptor alpha (Era), Esr1 (gene 13982) (UniProt P19785). Nature of the assay: NVS_NR_mERa: NovaScreen (NVS) Nuclear Receptor Binding Assay for mouse Estrogen Receptor alpha (Era) (AID 2283378).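 Also: hit means loss of bound radioligand signal relative to DMSO.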 A digest of the protocol: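 Cell-free radioligand competitive displacement binding, read by filter-based scintillation counting 18 h after dosing. Primary screen run in duplicate at 25 uM, actives retested in concentration series; loss of signal versus DMSO.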
On to `O=C(Cl)OCCOCCOC(=O)Cl`, for which the AC50 is 6.49 µM (active).

As for `C=CC(=O)[O][Sn]([CH2]CCC)([CH2]CCC)[CH2]CCC`, the compound was called inactive.

For the compound `O=S(=O)(Oc1ccc(Cl)cc1)c1ccc(Cl)cc1`, the result was inactive.

`Nc1ccc(Br)cc1`: the compound was called inactive.

On to `O=C(NC(=O)c1c(F)cccc1F)Nc1cc(Cl)c(Oc2ncc(C(F)(F)F)cc2Cl)c(Cl)c1`, for which the compound was classed as inactive.

Consider `COC(=O)c1cc(Oc2ccc(Cl)cc2Cl)ccc1[N+](=O)[O-]`, for which the result was inactive.

For the compound `OCC(c1ccc(Cl)cc1)c1ccc(Cl)cc1`, the compound was classed as inactive.

With `CC(C)(C)c1cc([N+](=O)[O-])cc(C(C)(C)C)c1O`, the compound was called inactive.

`CC(O)(CS(=O)(=O)c1ccc(F)cc1)C(=O)Nc1ccc(C#N)c(C(F)(F)F)c1` (stereo unspecified): the AC50 is 0.026 µM (active).

Take `CC(C)(C1CCC(O)CC1)C1CCC(O)CC1` (stereo unspecified): the result was inactive.

Take `O=c1[nH]c2ccccc2n1C1CCN(CCCC(c2ccc(F)cc2)c2ccc(F)cc2)CC1`: the compound was called inactive.

The target of a further assay is Agonist Androgen Response Element (ARE), AR (gene 367) (UniProt P10275). Description: OT_AR_ARELUC_AG_1440: Odyssey Thera (OT) 24-hour CHO-K1 Luciferase Assay for Agonist Androgen Response Element (ARE) (AID 2283379). A digest of the protocol:
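Luminescence increase above DMSO, read after a 24 h compound treatment of CHO-K1 cells expressing an androgen response element luciferase reporter, gives the single primary endpoint; concentration-response fitting used the positive direction.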
Take `CNC(=O)O/N=C/C(C)(C)S(C)(=O)=O`: the AC50 was 0.623 µM (active).

With `Cc1cc(Cl)ccc1OCCCC(=O)O`, the call was inactive.

`N#CCC#N`: the call was inactive.

On to `O=C(NC(=O)c1c(F)cccc1F)Nc1cc(Cl)c(OC(F)(F)C(F)C(F)(F)F)cc1Cl` (stereo unspecified), for which the compound was classed as inactive.

`C=CC(Cl)CCl` (stereo unspecified): the compound was classed as inactive.

In the next assay the target is Estrogen receptor (Homo sapiens) (UniProt P03372). Description: OT_ERa_GFPERaERE_0480: Odyssey Thera (OT) 8-hour HeLa Transcription Induction Assay for Estrogen Receptor (AID 2283381; active = hit-call score of the fitted dose curve at least 0.9, where 1 is the maximum; inactive = score below 0.9). A digest of the protocol:
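Fluorescence microscopy with high-content image analysis measures ERE-driven GFP induction in HeLa cells at 8 h post-dose. Increases fitted against DMSO baseline.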
In the case of `O=C(NC(=O)c1c(F)cccc1F)Nc1ccc(Cl)cc1`, the call was inactive.

For `C=CCN=C=S`, the outcome was inactive.

For `N#Cc1cccnc1`, the compound was classed as inactive.

As to `CCCCCCCCCCCCN(C)C`, the compound was classed as inactive.

As for `O=CCCl`, the compound was classed as inactive.

Regarding `CNC(=O)O/N=C/C(C)(C)S(C)(=O)=O`, the call was inactive.

With `CCOc1ccc(N)cc1`, the call was inactive.

Turning to `N#CCC#N`, the call was inactive.

With `CCN(CCO)CCO`, the outcome was inactive.

Consider `O=C(O)COc1ccc(Cl)cc1`, for which the compound was called inactive.

Turning to `CCCSP(=S)(OCC)Oc1ccc(SC)cc1` (stereo unspecified), the compound was called inactive.

For the compound `N#CCCC(Br)(C#N)CBr` (stereo unspecified), the outcome was inactive.

Take `CC(O)(CS(=O)(=O)c1ccc(F)cc1)C(=O)Nc1ccc(C#N)c(C(F)(F)F)c1` (stereo unspecified): the AC50 was 12.8 µM (active).

For `O=C(NC(=O)c1c(F)cccc1F)Nc1cc(Cl)c(OC(F)(F)C(F)C(F)(F)F)cc1Cl` (stereo unspecified), the compound was called inactive.

Another assay has the same target. Nature of the assay: OT_ERa_GFPERaERE_0120: Odyssey Thera (OT) 2-hour HeLa Transcription Induction Assay for Estrogen Receptor (AID 2283382). A digest of the protocol: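 Fluorescence-microscopy images of the GFP-ERα/ERE reporter, scored by high-content image algorithms, give the readout. HeLa exposure lasted 2 h, and only signal increase over DMSO was fitted.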
As for `O=C(NC(=O)c1c(F)cccc1F)Nc1ccc(Cl)cc1`, the call was inactive.

As for `C=CCN=C=S`, the compound was called inactive.

Regarding `N#Cc1cccnc1`, the outcome was inactive.

`CCCCCCCCCCCCN(C)C`: the compound was classed as inactive.

In the case of `O=CCCl`, the outcome was inactive.

On to `CNC(=O)O/N=C/C(C)(C)S(C)(=O)=O`, for which the compound was called inactive.

With `CCOc1ccc(N)cc1`, the result was inactive.

On to `N#CCC#N`, for which the call was inactive.

As to `CCN(CCO)CCO`, the compound was called inactive.

For `O=C(O)COc1ccc(Cl)cc1`, the result was inactive.

Take `CCCSP(=S)(OCC)Oc1ccc(SC)cc1` (stereo unspecified): the result was inactive.

In the case of `N#CCCC(Br)(C#N)CBr` (stereo unspecified), the compound was classed as inactive.

For `CC(O)(CS(=O)(=O)c1ccc(F)cc1)C(=O)Nc1ccc(C#N)c(C(F)(F)F)c1` (stereo unspecified), the compound was called inactive.

In the case of `O=C(NC(=O)c1c(F)cccc1F)Nc1cc(Cl)c(OC(F)(F)C(F)C(F)(F)F)cc1Cl` (stereo unspecified), the compound was classed as inactive.
